Source: PubChem BioAssay
Inconclusive results are not listed. The source made the active and inactive calls.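 How the source made its calls, unless noted: active means response below a set limit, under 55% cells CD8-positive and vesicle-bound, and CD8 cells' 90th-percentile brightness under 279; inactive means the rest.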

Assays:
[1] = rapamycin-like changes in RPL19A-GFP expression – cell-based, S. cerevisiae, multiplex flow cytometry, primary screen (AID 1862; in the data active means percent of DMSO control GFP below about 86%;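 further: lower values mimic rapamycin by blocking the RPL19A rise seen in DMSO cells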); settings: S. cerevisiae RPL19A-GFP strain, flow cytometry fluorescence, 3 h; at 10 µM; stronger effect = lower value
[2] = TOR pathway GLN3 branch reporter MEP2-GFP changes – S. cerevisiae, multiplex flow cytometry, primary screen (AID 1867;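 active means GFP response, as percent of the DMSO control, above the screen-wide mean plus 3 SD, about 139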;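 further: median GFP channel fluorescence of barcode-gated MEP2-GFP cells measured by flow cytometry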); settings: S. cerevisiae MEP2-GFP strain, 3 h, at 10 µM, stronger effect = higher value, 100% means same as DMSO wells
[3] = TOR pathway RTG branch CIT2 reporter changes – S. cerevisiae, GFP fusion, multiplex flow cytometry, primary screen (AID 1870;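 active means percent response above a set limit, the screen-wide mean plus 3 SD, cut at about 130% in these data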;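 further: barcoded CIT2-GFP strain pooled with four other GFP strains with rapamycin as positive control; median GFP fluorescence per well over plate mean of DMSO wells so 100% = DMSO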); settings: S. cerevisiae CIT2-GFP expression, 3 h, at 10 µM, stronger effect = higher value
[4] = TOR pathway LAP4-GFP level changes – S. cerevisiae, multiplex flow cytometry, primary screen (AID 1873;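 active means GFP signal, as percent of the solvent control, above the screen mean plus 3 SD, about 149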); settings: S. cerevisiae LAP4-GFP expression, 3 h, at 10 µM, stronger effect = higher value
[5] = yeast AGP1-GFP level changes, GLN3 branch – cell-based, multiplex flow cytometry, S. cerevisiae, primary screen (AID 1887;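 active means GFP signal above the screen-wide mean plus 3 SD, that is over about 124.5% of the solvent control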;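 further: AGP1-GFP fusion strain of S. cerevisiae within a five-strain barcoded multiplex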); settings: 3 h, at 10 µM, stronger effect = higher value
[6] = reduced mouse 2C T cell binding to pMHC/ICAM-1 vesicles – MLPCN validation set, flow cytometry, LFA-1/ICAM-1 modulator project, pilot screen (AID 2523); settings: 2C mouse CD8+ T cells, at 7 µM, stronger effect = lower value; double positive events: measured here: CD8+/vesicle+ event percentage;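 on vesicle binding response: mean PE anti-B7-1 fluorescence of CD8+ cells relative to row control; 100% = QL9-loaded vesicles with DMSO vehicle in the same plate row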
[7] = molecular target: Integrin beta-1 (Homo sapiens) + Integrin alpha-4 (Homo sapiens) (UniProt P13612+P05556); assay: alpha4beta1 integrin LIBS antibody binding reduction – U937 cells, HUTS-21 mAb, flow cytometry, validation set, VLA-4 allosteric modulator project, pilot screen (AID 2674;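 active means inhibition above 50%, about 3 SD of the validation set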;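 further: antibody binding induced by the VLA-4 ligand LDV present at three times its Kd; 0% = LDV ligand with antibody and no compound and 100% = antibody without LDV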); settings: HUTS-21 LIBS mAb binding, at 6.7 µM, stronger effect = higher value, binding induced by LDV ligand
[8] = calorie-restriction mimetic ROS inhibitors, yeast – validation compound set, pilot screen (AID 2706;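 active means superoxide response below 65% of plate, a cut near 3 SD across the whole screen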;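 further: yeast exposed to compound for one week at 30 degrees C before staining; 100% = mean of all compound wells on the same plate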); settings: S. cerevisiae aging, superoxide DHE fluorescence; at 10 µM; stronger effect = lower value
[9] = molecular target: Beta-adrenergic receptor kinase 1 (Homo sapiens) (UniProt P25098); assay: GRK2 binders displacing RNA aptamer, biochemical, validation, human GRK2, bead flow cytometry (AID 488806;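 active means aptamer binding inhibition above 30%, about 3 SD of noise from non-fluorescent compounds; inactive means inhibition at or below 30%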); settings: bead-bound GRK2, FAM-aptamer displacement, at 10 µM, stronger effect = higher value
[10] = molecular target: Beta-2 adrenergic receptor (Homo sapiens) (UniProt P07550); assay: agonist-induced loss of surface beta2AR – cell-based, FAP fluorogen, flow cytometry, validation set, pilot screen (AID 504459;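 active means percent response above 42, roughly 3 SD of non-fluorescent test compounds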;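 further: agonist-driven loss of surface beta2AR via internalization measured by FAP dye flow cytometry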); settings: Am2.2-beta2AR cells, at 10 µM, stronger effect = higher value
[11] = molecular target: AP-2 complex subunit beta (Homo sapiens) (UniProt P63010); assay: beta-arrestin/AP2 interaction blockers – biochemical, validation set, GST-AP2 beads, flow cytometry, pilot screen (AID 504541;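 active means inhibition above 54%, about 3 SD of non-fluorescent compounds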;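 further: AP2 carries R879A mutation and is captured from E. coli lysate; bead-bound FITC arrestin peptide fluorescence measuring arrestin peptide binding to AP2; 0% = DMSO wells and 100% = excess unlabeled arrestin peptide control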); settings: FITC arrestin peptide, at 10 µM, stronger effect = higher value, AP2 beta2 appendage fragment, R879A mutant
[12] = cytosolic pH regulators acting via V-ATPase – S. cerevisiae, pHLuorin, HTS validation (AID 504600; in the data active means response above about 15%;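 further: plate controls were DMSO for no effect and reference compound for full effect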); settings: V-ATPase proton transport, at 10 µM, stronger effect = higher value
[13] = system: anti-desmoglein-3 scFv antibody binding to human DSG3; assay: blockers of pathogenic pemphigus antibody–desmoglein-3 binding – biochemical, validation compound set, bead-based, flow cytometry, pilot screen (AID 588368;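 active means binding below the plate cutoff, the plate median minus 3 SD, with a reading above zero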;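 further: signal is the median channel fluorescence of bead-bound GFP antibody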); settings: Protein G beads, DSG3-Fc, scFv-GFP binding, at 10 µM, stronger effect = lower value
[14] = Nile Red efflux blockade in pump-expressing yeast – validation compound set, multiplex, phenotypic, pilot screen (AID 588506;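 active means efflux inhibition above 0.42, the validation set average plus 4 SD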;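 further: Nile Red retained in cells so higher fluorescence means more efflux inhibition; 0 = negative control wells and 1 = enniatin B 25 µM full block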); settings: S. cerevisiae pump-expressing triplex, Nile Red efflux flow cytometry; at 10 µM; stronger effect = higher value; the pumps come from Candida albicans
[15] = molecular target: ATP-binding cassette sub-family B member 6 (Homo sapiens) (UniProt Q9NP58); assay: blockers of ABCB6-driven porphyrin uptake – K562-ABCB6 cells, flow cytometry, validation set, pilot screen (AID 588550;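 active means inhibition above the screen-wide mean plus 3 SD, about 51%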;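 further: 0% = DMSO wells and 100% = benzethonium chloride 70 µM positive control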); settings: K562-ABCB6 porphyrin accumulation, 1 h, at 10 µM, stronger effect = higher value
[16] = AML differentiation inducers, ER-HoxA9 marrow cells – cell-based, GFP/MAC1 double positive, flow cytometry, validation set, primary screen (AID 588685;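 active means differentiation response of at least 50%, scaled between solvent and reference control, from cells with both markers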;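 further: compound exposure lasts four days before antibody staining and flow analysis; 0% = DMSO wells and 100% = 5 µM fulvestrant positive control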); settings: stronger effect = higher value, normalized: vehicle 0, fulvestrant 100

Chain of Beta-adrenergic receptor kinase 1 (Homo sapiens) (P25098 whole entry, looked up): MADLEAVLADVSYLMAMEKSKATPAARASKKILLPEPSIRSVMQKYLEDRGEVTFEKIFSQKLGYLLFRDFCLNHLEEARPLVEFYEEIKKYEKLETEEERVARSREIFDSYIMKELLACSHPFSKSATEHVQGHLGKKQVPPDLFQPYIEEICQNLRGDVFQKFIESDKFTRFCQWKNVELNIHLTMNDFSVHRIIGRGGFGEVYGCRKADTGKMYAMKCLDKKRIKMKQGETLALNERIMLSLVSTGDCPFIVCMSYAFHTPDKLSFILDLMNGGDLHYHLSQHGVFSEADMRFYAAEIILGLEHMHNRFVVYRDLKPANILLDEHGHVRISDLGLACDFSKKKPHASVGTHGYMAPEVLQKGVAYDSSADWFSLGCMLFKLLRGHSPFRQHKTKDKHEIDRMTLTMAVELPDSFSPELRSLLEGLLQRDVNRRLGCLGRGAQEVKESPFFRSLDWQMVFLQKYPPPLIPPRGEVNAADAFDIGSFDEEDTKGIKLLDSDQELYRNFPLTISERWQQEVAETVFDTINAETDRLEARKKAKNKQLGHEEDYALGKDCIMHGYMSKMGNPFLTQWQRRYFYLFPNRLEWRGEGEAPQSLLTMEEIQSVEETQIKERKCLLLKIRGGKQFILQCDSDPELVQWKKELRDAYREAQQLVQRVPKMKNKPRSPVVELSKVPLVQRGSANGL
Chain of Beta-2 adrenergic receptor (Homo sapiens) (P07550 whole entry, looked up): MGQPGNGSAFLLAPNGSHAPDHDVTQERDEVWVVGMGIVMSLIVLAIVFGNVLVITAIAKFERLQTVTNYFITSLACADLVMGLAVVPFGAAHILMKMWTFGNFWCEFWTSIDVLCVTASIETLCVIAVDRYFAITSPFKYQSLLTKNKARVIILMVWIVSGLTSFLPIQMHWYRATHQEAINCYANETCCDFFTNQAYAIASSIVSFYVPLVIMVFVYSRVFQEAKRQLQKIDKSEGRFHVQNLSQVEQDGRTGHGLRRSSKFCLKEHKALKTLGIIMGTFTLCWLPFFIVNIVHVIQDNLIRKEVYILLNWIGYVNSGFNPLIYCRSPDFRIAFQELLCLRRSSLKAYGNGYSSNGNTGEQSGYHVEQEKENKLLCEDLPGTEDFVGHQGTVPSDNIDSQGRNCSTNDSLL
Chain of Integrin beta-1 (Homo sapiens) + Integrin alpha-4 (Homo sapiens) (P05556 whole entry, looked up): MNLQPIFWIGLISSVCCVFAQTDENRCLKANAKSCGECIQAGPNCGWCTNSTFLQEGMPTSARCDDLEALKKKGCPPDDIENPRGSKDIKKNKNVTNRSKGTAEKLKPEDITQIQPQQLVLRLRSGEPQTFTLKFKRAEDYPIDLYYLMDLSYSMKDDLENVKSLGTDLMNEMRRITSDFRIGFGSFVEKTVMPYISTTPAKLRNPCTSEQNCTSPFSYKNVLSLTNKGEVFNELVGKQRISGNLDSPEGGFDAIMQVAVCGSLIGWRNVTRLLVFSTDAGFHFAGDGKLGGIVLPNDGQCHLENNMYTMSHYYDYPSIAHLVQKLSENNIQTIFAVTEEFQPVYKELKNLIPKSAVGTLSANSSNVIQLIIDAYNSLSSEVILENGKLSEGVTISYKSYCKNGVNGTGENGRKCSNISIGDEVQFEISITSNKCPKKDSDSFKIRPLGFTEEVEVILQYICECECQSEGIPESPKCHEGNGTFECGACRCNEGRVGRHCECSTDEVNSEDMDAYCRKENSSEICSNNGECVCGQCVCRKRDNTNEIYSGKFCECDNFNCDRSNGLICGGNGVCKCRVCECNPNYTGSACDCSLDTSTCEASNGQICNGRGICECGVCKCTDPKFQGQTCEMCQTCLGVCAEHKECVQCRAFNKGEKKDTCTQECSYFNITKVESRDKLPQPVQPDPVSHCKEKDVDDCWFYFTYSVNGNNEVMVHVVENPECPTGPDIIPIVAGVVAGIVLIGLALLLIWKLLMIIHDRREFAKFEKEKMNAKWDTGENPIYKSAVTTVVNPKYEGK
Chain of Integrin beta-1 (Homo sapiens) + Integrin alpha-4 (Homo sapiens) (P13612 whole entry, looked up): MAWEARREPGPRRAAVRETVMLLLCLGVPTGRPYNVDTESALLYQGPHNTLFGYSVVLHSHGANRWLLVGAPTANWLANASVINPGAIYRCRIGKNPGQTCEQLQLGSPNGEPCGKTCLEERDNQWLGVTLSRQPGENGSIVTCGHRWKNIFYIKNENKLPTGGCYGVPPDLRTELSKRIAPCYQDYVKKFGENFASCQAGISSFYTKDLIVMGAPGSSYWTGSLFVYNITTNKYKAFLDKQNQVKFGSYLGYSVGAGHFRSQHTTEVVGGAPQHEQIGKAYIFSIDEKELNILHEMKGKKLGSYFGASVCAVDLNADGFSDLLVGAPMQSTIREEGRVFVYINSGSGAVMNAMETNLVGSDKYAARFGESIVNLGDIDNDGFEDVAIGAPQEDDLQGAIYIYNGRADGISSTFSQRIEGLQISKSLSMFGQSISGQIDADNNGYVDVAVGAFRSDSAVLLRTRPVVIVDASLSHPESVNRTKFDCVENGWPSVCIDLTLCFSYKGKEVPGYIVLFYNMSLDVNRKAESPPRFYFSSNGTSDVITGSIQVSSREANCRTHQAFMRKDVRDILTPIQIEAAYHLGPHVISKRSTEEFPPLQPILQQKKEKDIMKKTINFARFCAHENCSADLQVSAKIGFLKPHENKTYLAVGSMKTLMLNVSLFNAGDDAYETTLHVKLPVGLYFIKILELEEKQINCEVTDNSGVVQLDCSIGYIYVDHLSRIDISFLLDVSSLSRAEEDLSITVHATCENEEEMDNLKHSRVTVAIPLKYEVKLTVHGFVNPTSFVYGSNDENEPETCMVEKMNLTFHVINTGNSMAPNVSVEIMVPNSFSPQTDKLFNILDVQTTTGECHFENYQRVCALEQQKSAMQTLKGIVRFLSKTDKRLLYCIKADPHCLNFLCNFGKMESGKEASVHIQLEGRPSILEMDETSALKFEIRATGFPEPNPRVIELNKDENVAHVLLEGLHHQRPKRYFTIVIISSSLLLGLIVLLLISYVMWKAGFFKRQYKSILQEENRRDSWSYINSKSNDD
Chain of AP-2 complex subunit beta (Homo sapiens) (P63010 whole entry, looked up, the tested form may be a part, one chain of several): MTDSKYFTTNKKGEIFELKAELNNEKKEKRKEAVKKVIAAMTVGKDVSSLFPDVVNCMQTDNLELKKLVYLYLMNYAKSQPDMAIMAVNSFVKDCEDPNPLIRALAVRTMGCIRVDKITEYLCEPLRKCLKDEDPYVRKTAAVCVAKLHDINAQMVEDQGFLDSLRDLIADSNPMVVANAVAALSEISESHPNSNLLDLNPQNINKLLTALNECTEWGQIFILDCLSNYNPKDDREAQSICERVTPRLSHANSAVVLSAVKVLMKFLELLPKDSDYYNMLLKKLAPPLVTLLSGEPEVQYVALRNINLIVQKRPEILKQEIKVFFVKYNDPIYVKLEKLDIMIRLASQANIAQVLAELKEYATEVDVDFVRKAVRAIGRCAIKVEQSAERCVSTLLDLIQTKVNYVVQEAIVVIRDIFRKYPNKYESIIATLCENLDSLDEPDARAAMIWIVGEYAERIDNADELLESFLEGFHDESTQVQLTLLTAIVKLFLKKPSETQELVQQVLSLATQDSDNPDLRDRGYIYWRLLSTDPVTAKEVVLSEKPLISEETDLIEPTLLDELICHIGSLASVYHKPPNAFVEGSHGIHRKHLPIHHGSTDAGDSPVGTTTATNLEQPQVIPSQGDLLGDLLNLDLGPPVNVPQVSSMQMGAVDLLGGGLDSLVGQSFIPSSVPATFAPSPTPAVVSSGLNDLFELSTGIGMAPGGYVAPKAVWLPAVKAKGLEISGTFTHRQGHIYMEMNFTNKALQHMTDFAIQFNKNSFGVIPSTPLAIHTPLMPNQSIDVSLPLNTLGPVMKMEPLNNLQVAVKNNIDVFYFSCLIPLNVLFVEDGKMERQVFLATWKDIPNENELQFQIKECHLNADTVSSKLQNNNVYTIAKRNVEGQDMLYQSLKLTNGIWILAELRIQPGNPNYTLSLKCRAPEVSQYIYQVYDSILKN
Chain of ATP-binding cassette sub-family B member 6 (Homo sapiens) (Q9NP58 whole entry, looked up): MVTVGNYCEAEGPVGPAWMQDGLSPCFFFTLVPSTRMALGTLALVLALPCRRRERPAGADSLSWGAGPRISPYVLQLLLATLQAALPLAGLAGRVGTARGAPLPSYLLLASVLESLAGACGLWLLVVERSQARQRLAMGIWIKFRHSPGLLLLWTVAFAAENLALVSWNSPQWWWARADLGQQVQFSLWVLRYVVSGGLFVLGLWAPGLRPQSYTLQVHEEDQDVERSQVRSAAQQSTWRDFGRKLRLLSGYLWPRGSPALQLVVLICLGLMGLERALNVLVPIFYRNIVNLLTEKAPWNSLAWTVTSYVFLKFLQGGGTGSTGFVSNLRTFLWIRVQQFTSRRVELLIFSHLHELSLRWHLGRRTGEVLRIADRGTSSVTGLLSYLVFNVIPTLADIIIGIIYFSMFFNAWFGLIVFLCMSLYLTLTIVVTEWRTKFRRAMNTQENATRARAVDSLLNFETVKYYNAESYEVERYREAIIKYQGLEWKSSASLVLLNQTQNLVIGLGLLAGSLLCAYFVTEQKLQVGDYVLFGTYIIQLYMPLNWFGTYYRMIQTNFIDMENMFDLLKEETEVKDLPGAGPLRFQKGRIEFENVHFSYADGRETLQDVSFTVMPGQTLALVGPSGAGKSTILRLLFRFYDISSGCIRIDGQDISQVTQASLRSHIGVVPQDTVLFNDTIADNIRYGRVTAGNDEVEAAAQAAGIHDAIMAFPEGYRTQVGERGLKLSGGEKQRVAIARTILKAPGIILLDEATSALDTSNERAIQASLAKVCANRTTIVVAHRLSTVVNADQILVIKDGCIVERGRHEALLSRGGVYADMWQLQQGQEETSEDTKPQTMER

Cc1cc(NS(=O)(=O)c2ccc(N)cc2)no1
63.3%: double positive events [6]
inactive: percent of DMSO control GFP [1] 103% | GFP response vs DMSO [2] 98.7% | percent response of DMSO control [3] 107% | GFP response vs DMSO [4] 102% | GFP response, % of DMSO [5] 113% | vesicle binding response [6] 121% | inhibition [7] 15% | superoxide response (% of plate) [8] 99.6% | aptamer binding inhibition [9] -1% | response [10] 5.64% | inhibition [11] -2.38% | response [12] -1.68% | binding (% of control) [13] 99.2% | efflux inhibition (fraction of control) [14] -0.16 | inhibition [15] 4% | differentiation response [16] -11.9%

CSCCC(NC(C)=O)C(=O)Oc1ccc2c3c(c(=O)oc2c1)CCCC3 (stereo not given)
61.1%: double positive events [6]
inactive: percent of DMSO control GFP [1] 102% | GFP response vs DMSO [2] 101% | percent response of DMSO control [3] 105% | GFP response vs DMSO [4] 99.9% | GFP response, % of DMSO [5] 100% | vesicle binding response [6] 56% | inhibition [7] 3.7% | superoxide response (% of plate) [8] 102% | aptamer binding inhibition [9] 4% | response [10] -6.44% | inhibition [11] 17.4% | response [12] -2.62% | binding (% of control) [13] 93.2% | efflux inhibition (fraction of control) [14] -0.01 | inhibition [15] 11% | differentiation response [16] 0.24%

CC[N+]1(C)CC2CCC(C)(C1)C2(C)C (stereo not given)
inactive: percent of DMSO control GFP [1] 106% | GFP response vs DMSO [2] 104% | percent response of DMSO control [3] 101% | GFP response vs DMSO [4] 96.5% | GFP response, % of DMSO [5] 97.4% | vesicle binding response [6] 193% | inhibition [7] 11.9% | superoxide response (% of plate) [8] 103% | aptamer binding inhibition [9] 5% | response [10] 5% | inhibition [11] 11.5% | response [12] -4.32% | binding (% of control) [13] 98% | efflux inhibition (fraction of control) [14] -0.06 | inhibition [15] 7% | differentiation response [16] -21.6%
59.7%: double positive events [6]

CC1(C)CC(=O)c2cnc(NC(=O)C3CCCC3)nc2C1
inactive: percent of DMSO control GFP [1] 105% | GFP response vs DMSO [2] 96.2% | percent response of DMSO control [3] 109% | GFP response vs DMSO [4] 80.8% | GFP response, % of DMSO [5] 96.5% | vesicle binding response [6] 442% | inhibition [7] 4.73% | superoxide response (% of plate) [8] 95.1% | aptamer binding inhibition [9] 6% | response [10] -15.9% | inhibition [11] -7.26% | response [12] -0.99% | binding (% of control) [13] 96.1% | efflux inhibition (fraction of control) [14] 0.36 | inhibition [15] -50% | differentiation response [16] 10%
61%: double positive events [6]

COc1ccc(C(=O)Nc2cccc3cccnc23)cc1OC
inactive: percent of DMSO control GFP [1] 102% | GFP response vs DMSO [2] 105% | percent response of DMSO control [3] 105% | GFP response vs DMSO [4] 119% | GFP response, % of DMSO [5] 96.3% | vesicle binding response [6] 156% | inhibition [7] -18.5% | superoxide response (% of plate) [8] 103% | aptamer binding inhibition [9] -4% | response [10] 10.2% | inhibition [11] -6.27% | response [12] -0.52% | binding (% of control) [13] 103% | efflux inhibition (fraction of control) [14] -0.33 | inhibition [15] 0% | differentiation response [16] -17.7%
49.8%: double positive events [6]

Cc1ccc([N+](=O)[O-])cc1NC1OC(CO)C(O)C1O (stereo not given)
inactive: percent of DMSO control GFP [1] 102% | GFP response vs DMSO [2] 105% | percent response of DMSO control [3] 104% | GFP response vs DMSO [4] 120% | GFP response, % of DMSO [5] 109% | vesicle binding response [6] 186% | inhibition [7] -16.4% | superoxide response (% of plate) [8] 108% | aptamer binding inhibition [9] 4% | response [10] -23% | inhibition [11] 7.17% | response [12] 2.59% | binding (% of control) [13] 103% | efflux inhibition (fraction of control) [14] -0.04 | inhibition [15] 3% | differentiation response [16] 2.89%
56.8%: double positive events [6]

O=C(CCc1c[nH]c2ccccc12)NCc1ccco1
inactive: percent of DMSO control GFP [1] 102% | GFP response vs DMSO [2] 106% | percent response of DMSO control [3] 93.8% | GFP response vs DMSO [4] 109% | GFP response, % of DMSO [5] 106% | vesicle binding response [6] 201% | inhibition [7] 3.99% | superoxide response (% of plate) [8] 98.4% | aptamer binding inhibition [9] -3% | response [10] -21.7% | inhibition [11] 33.1% | response [12] 1.49% | binding (% of control) [13] 103% | efflux inhibition (fraction of control) [14] 0.04 | inhibition [15] 5% | differentiation response [16] 0.92%
63%: double positive events [6]

CCn1c(/C=C/c2ccccc2)nc2ccccc2c1=O
inactive: percent of DMSO control GFP [1] 98.8% | GFP response vs DMSO [2] 111% | percent response of DMSO control [3] 78.7% | GFP response vs DMSO [4] 122% | GFP response, % of DMSO [5] 92.6% | vesicle binding response [6] 134% | inhibition [7] 7.76% | superoxide response (% of plate) [8] 102% | aptamer binding inhibition [9] 3% | response [10] 18.5% | inhibition [11] -8.94% | response [12] 1.61% | binding (% of control) [13] 101% | efflux inhibition (fraction of control) [14] 0.08 | inhibition [15] 7% | differentiation response [16] 18.4%
59.1%: double positive events [6]

COC(=O)c1sccc1NC(=O)Nc1ccccc1F
inactive: percent of DMSO control GFP [1] 100% | GFP response vs DMSO [2] 103% | percent response of DMSO control [3] 105% | GFP response vs DMSO [4] 88.2% | GFP response, % of DMSO [5] 101% | vesicle binding response [6] 197% | inhibition [7] 5.61% | superoxide response (% of plate) [8] 93.7% | aptamer binding inhibition [9] -3% | response [10] 2% | inhibition [11] -3.3% | response [12] -6.01% | binding (% of control) [13] 103% | efflux inhibition (fraction of control) [14] -0.28 | inhibition [15] 23% | differentiation response [16] 7.13%
69.3%: double positive events [6]

Cc1nc2ccccc2n1CC(=O)NC1CCCC1
inactive: percent of DMSO control GFP [1] 101% | GFP response vs DMSO [2] 95.6% | percent response of DMSO control [3] 109% | GFP response vs DMSO [4] 92.6% | GFP response, % of DMSO [5] 105% | vesicle binding response [6] 118% | inhibition [7] -2.43% | superoxide response (% of plate) [8] 84.9% | aptamer binding inhibition [9] -2% | response [10] 7.07% | inhibition [11] -5.83% | response [12] 0.83% | binding (% of control) [13] 105% | efflux inhibition (fraction of control) [14] 0.115 | inhibition [15] -2% | differentiation response [16] -8.96%
60.6%: double positive events [6]
